Results reported in PubChem BioAssay (NCI).
Values joined by “and” are separate entries in the source; they are usually repeats but may differ in a detail not shown here. Equal values may be shown once. Compounds without any hit were thinned out: in the full panel of roughly 83,000, 20% have a hit.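 Compound tested at a single concentration for 48 hours in 96-well plates; a percent growth value below 10 was scored as active.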 Values without a mark were called inactive. Active and inactive are the calls of the source.

Experiments:
Experiment in all cases: NCI-60 one-dose screen, 48 h (100 = growth as untreated, 0 = no growth, -100 = all killed)
Conditions in all cases: 10 µM unless noted
[1] = tested on: HCT-15 colon
[2] = tested on: HT29 colon
[3] = tested on: SNB-75 CNS
[4] = tested on: SNB-19 CNS
[5] = tested on: U251 CNS
[6] = tested on: PC-3 prostate
[7] = tested on: SK-MEL-5 melanoma
[8] = tested on: UACC-62 melanoma
[9] = tested on: LOX IMVI melanoma
[10] = tested on: SK-MEL-28 melanoma
[11] = tested on: SK-MEL-2 melanoma
[12] = tested on: EKVX NSCLC
[13] = tested on: SN12C renal
[14] = tested on: UO-31 renal
[15] = tested on: TK-10 renal
[16] = tested on: ACHN renal
[17] = tested on: CAKI-1 renal
[18] = tested on: A498 renal
[19] = tested on: CCRF-CEM leukemia
[20] = tested on: MOLT-4 leukemia

SMILES: CCn1cc(C(=O)NN=C2CCCC2)c(=O)c2ccc(C)nc21
- growth [1]: 96.6%
- growth [2]: 96.9%
- growth [3]: 86.1%
- growth [4]: 96.6%
- growth [5]: 96.5%
- growth [6]: 85.6%
- growth [7]: 92.8%
- growth [8]: 78.6%
- growth [9]: 98.1%
- growth [10]: 90.9%
- growth [11]: 96.5%
- growth [12]: 88.8%
- growth [13]: 81%
- growth [14]: 81.3%
- growth [15]: 100%
- growth [16]: 86.6%
- growth [17]: 84.2%
- growth [18]: 66.7%
- growth [19]: 89.7%
- growth [20]: 100%

SMILES: N#CC1C(=O)c2ccccc2C1c1ccccc1 (stereo not given)
- growth [1]: 101% and 95.5%
- growth [2]: 114% and 110%
- growth [3]: 89.5% and 93.2%
- growth [4]: 97.1% and 98.5%
- growth [5]: 98.6% and 99.8%
- growth [6]: 111% and 116%
- growth [7]: 96.8% and 103%
- growth [8]: 100% and 101%
- growth [9]: 91.5% and 98.1%
- growth [10]: 107% and 117%
- growth [11]: 103%
- growth [12]: 103%
- growth [13]: 101% and 98.5%
- growth [14]: 74% and 84.6%
- growth [15]: 109% and 106%
- growth [16]: 108% and 103%
- growth [17]: 92.2% and 93.6%
- growth [18]: 128% and 99.1%
- growth [19]: 98.2% and 94.2%
- growth [20]: 80.4% and 83.3%

SMILES: CCCc1cc(C(N)=S)ccn1
- growth [1]: 102%
- growth [2]: 97.6%
- growth [3]: 103%
- growth [4]: 115%
- growth [5]: 103%
- growth [6]: 98.3%
- growth [7]: 107%
- growth [8]: 108%
- growth [9]: 96.7%
- growth [10]: 116%
- growth [11]: 103%
- growth [12]: 99.1%
- growth [13]: 105%
- growth [14]: 76.4%
- growth [15]: 100%
- growth [16]: 102%
- growth [17]: 96.1%
- growth [18]: 125%
- growth [19]: 113%
- growth [20]: 105%

SMILES: COc1ccc(C(c2cc(OC)c(OC)c(OC)c2)n2ccnc2)cc1O (stereo not given)
- growth [1]: 7.7% (active)
- growth [2]: 5.94% (active)
- growth [3]: 56.7%
- growth [4]: 30.5%
- growth [5]: 15.5%
- growth [6]: 20.7%
- growth [7]: -12.9% (active)
- growth [8]: 36.5%
- growth [9]: 25.7%
- growth [10]: 62.9%
- growth [11]: 43.5%
- growth [12]: 30.2%
- growth [13]: 37.6%
- growth [14]: 62%
- growth [15]: 52.9%
- growth [16]: 42.4%
- growth [17]: 41.3%
- growth [18]: 8.04% (active)
- growth [19]: 6.97% (active)
- growth [20]: 14%

SMILES: Cc1nc2sc(C(=O)Nc3cccc4ccccc34)c(N)c2cc1C(=O)/C=C/c1ccccc1
- growth [1]: -63.3% (active)
- growth [2]: -47.9% (active)
- growth [3]: 8.27% (active)
- growth [4]: -27.1% (active)
- growth [5]: -67.3% (active)
- growth [6]: -8.41% (active)
- growth [7]: -17.8% (active)
- growth [8]: 7.54% (active)
- growth [9]: -73.1% (active)
- growth [10]: 23.6%
- growth [11]: 27%
- growth [12]: 41.1%
- growth [13]: -44.3% (active)
- growth [14]: -82.6% (active)
- growth [15]: 4.36% (active)
- growth [16]: 5.45% (active)
- growth [17]: -60.6% (active)
- growth [18]: -5.08% (active)
- growth [19]: 5.51% (active)
- growth [20]: 18.4%

SMILES: O=C(O)C1C2CCC1C(O)C2 (stereo not given)
- growth [1]: 106% and 103%
- growth [2]: 102%
- growth [3]: 101% and 92.9%
- growth [4]: 102% and 108%
- growth [5]: 94.6% and 99.6%
- growth [6]: 110% and 95.9%
- growth [7]: 101% and 110%
- growth [8]: 110% and 108%
- growth [9]: 95.4% and 95.5%
- growth [10]: 104% and 110%
- growth [11]: 97.7% and 95.5%
- growth [12]: 110%
- growth [13]: 104% and 102%
- growth [14]: 81.6% and 82%
- growth [15]: 93.1% and 98.2%
- growth [16]: 106% and 104%
- growth [17]: 100% and 98.3%
- growth [18]: 116% and 113%
- growth [19]: 101% and 93.9%
- growth [20]: 93.6% and 93.5%

SMILES: CCCCC#Cc1c(/C=C(\CCCC)SCC)n(C)c(=O)[nH]c1=O
- growth [1]: 89.8%
- growth [2]: 92.6%
- growth [3]: 90.1%
- growth [4]: 107%
- growth [5]: 117%
- growth [6]: 94.1%
- growth [7]: 99%
- growth [8]: 90.4%
- growth [9]: 96.6%
- growth [10]: 118%
- growth [11]: 67.1%
- growth [12]: 104%
- growth [13]: 101%
- growth [14]: 90.9%
- growth [15]: 104%
- growth [16]: 101%
- growth [17]: 102%
- growth [18]: 72%
- growth [19]: 95%
- growth [20]: 62.1%
